Data: PubChem BioAssay (NCI)
Compounds without any hit were thinned out: in the full panel of roughly 79,000, 15% have a hit. Calls of active or inactive are those of the source. Rule as the data show it: active = growth inhibition above about 70%; inactive = the rest.

Assays:
[1] = NCI Yeast Anticancer Drug Screen. Data for the mec2-1 strain (AID 157); details: S. cerevisiae mec2-1 strain, active compounds read high
Outline: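 Using mec2-1 yeast: add compound, measure growth, express inhibition versus vehicle-treated cultures.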

[2] = NCI Yeast Anticancer Drug Screen. Data for the rad14 strain (AID 159);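 also: 0% = growth of vehicle-treated control cultures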; details: S. cerevisiae rad14 strain growth inhibition, active compounds read high
Outline: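 Compound-treated yeast with a defined DNA-repair lesion; growth inhibition normalised to vehicle-treated cultures.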

[3] = NCI Yeast Anticancer Drug Screen. Data for the sgs1 mgt1 strain (AID 161);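 also: 0% = growth of cultures given vehicle only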; details: S. cerevisiae sgs1 mgt1 strain, active compounds read high
Outline: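 Compounds are added to genetically altered yeast, and growth is compared with cultures given vehicle alone to give percent inhibition.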

[4] = NCI Yeast Anticancer Drug Screen. Data for the CLN2oe strain (AID 163);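 also: 0% = growth of vehicle-only control cultures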; details: S. cerevisiae CLN2oe strain, active compounds read high
Outline: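 Whole-cell yeast growth assay. A strain engineered for altered cell-cycle control received compound, and inhibition relative to vehicle-treated cultures was recorded.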

[5] = NCI Yeast Anticancer Drug Screen. Data for the cln2 rad14 strain (AID 165);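 also: 0% = growth equal to vehicle treated cultures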; details: S. cerevisiae cln2 rad14 strain, active compounds read high
Outline: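 Yeast strain cln2 rad14, bearing defects in cell cycle control and DNA repair, serves as the test system; values reflect growth inhibition compared with vehicle.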

[6] = NCI Yeast Anticancer Drug Screen. Data for the bub3 strain (AID 167); details: S. cerevisiae bub3 mutant strain, active compounds read high
Outline: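 Growth of a checkpoint-deficient yeast mutant is measured after compound exposure. Values represent inhibition relative to vehicle.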

[7] = NCI Yeast Anticancer Drug Screen. Data for the mlh1 strain (AID 171);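 also: 0% = growth of vehicle-treated control cultures of the same strain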; details: S. cerevisiae mlh1 strain growth inhibition, active compounds read high
Outline: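 A yeast strain with a defined genetic lesion serves as the test organism. Cultures receive compound or vehicle, and growth is measured.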

[8] = NCI Yeast Anticancer Drug Screen. Data for the sgs1 strain (AID 173);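 also: 0% = growth of vehicle-only control cultures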; details: S. cerevisiae sgs1 mutant, active compounds read high
Outline: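 A genetically defined yeast mutant is incubated with the test compound, and its growth is compared to that of the same strain given vehicle.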

[9] = NCI Yeast Anticancer Drug Screen. Data for the mlh1 rad18 strain (AID 175); details: S. cerevisiae mlh1 rad18 strain growth inhibition, active compounds read high
Outline: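 Steps: expose repair-defective yeast to compound; measure growth; express inhibition against vehicle-treated controls.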

[10] = NCI Yeast Anticancer Drug Screen. Data for the rad18 strain (AID 177); details: S. cerevisiae rad18 mutant growth inhibition, active compounds read high
Outline: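 Measured value is growth inhibition of a yeast strain bearing a DNA repair alteration, referenced to vehicle-treated cells.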

[11] = NCI Yeast Anticancer Drug Screen. Data for the rad52 strain (AID 147);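 also: 0% = growth of vehicle-treated control cultures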; details: S. cerevisiae rad52 mutant growth inhibition, active compounds read high
Outline: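 Here a repair-compromised yeast strain receives each compound; its growth is then quantified and normalised to vehicle-only controls.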

[12] = NCI Yeast Anticancer Drug Screen. Data for the wt1 strain (AID 149);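 also: 0% = growth of vehicle-treated wt1 cultures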; details: S. cerevisiae wt1 strain (SPY 50644) growth inhibition, active compounds read high
Outline: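 Readout: yeast growth inhibition, normalised to vehicle controls, in the wt1 strain exposed to test compounds.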

[13] = NCI Yeast Anticancer Drug Screen. Data for the rad50EPP+ strain (AID 151);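 also: 0% = growth of vehicle-treated control cultures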; details: S. cerevisiae rad50 mutant strain, active compounds read high
Outline: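 Read-out is yeast growth inhibition relative to vehicle; cells used were the rad50EPP+ strain.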

[14] = NCI Yeast Anticancer Drug Screen. Data for the mgt1 strain (AID 153); details: S. cerevisiae mgt1 mutant growth inhibition, active compounds read high
Outline: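 Measured: inhibition of mgt1 yeast growth by compound, normalized to vehicle-treated cultures.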

[15] = NCI Yeast Anticancer Drug Screen. Data for the rad50 strain (AID 155);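 also: 0% = growth of vehicle-only cultures of the same strain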; details: S. cerevisiae rad50 strain growth inhibition, active compounds read high
Outline: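 Compounds were tested on a yeast strain with an engineered DNA damage repair alteration; the reported value is growth inhibition normalised to vehicle treatment.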

[16] = NCI Yeast Anticancer Drug Screen. Data for the wt2 strain (AID 169);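 also: 0% = growth of vehicle-treated yeast cultures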; details: S. cerevisiae wt2 strain growth inhibition, active compounds read high
Outline: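 Treated yeast vs. vehicle-treated yeast: growth inhibition determined.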

[17] = at 5.0 µM (retest, dose inferred, filed as 0.5)
[18] = at 50.0 µM (retest, dose inferred, filed as 5.0)

Measured: growth inhibition

CC(=O)O[C@H]1CC[C@@]2(C)C(=CC[C@@H]3C2CC[C@]2(C)C(=O)NC(=O)CC32)C1 (some centres undefined)
inactive: [1]; [17] -44% | [1]; at 11.0 µM -13% | [1]; at 33.0 µM -43% | [1]; [18] -6% | [1]; at 50.0 µM -12.2% | [1]; at 100.0 µM -23% | [2]; at 1.2 µM -29% | [2]; at 3.7 µM -27% | [2]; at 11.0 µM -26% | [2]; at 33.0 µM -11% | [2]; at 100.0 µM -41% | [3]; [17] 21% | [4]; at 1.2 µM 2% | [4]; at 3.7 µM -4% | [4]; at 11.0 µM -16% | [4]; at 33.0 µM -13% | [4]; at 100.0 µM -23% | [5]; [17] -6% | [5]; [18] 13% | [5]; at 50.0 µM 29.5% | [6]; at 1.2 µM -14% | [6]; at 3.7 µM -29% | [6]; [17] 1% | [6]; at 11.0 µM -22% | [6]; at 33.0 µM -20% | [6]; [18] 46% | [6]; at 50.0 µM 9.95% | [6]; at 100.0 µM -31% | [7]; at 1.2 µM 1% | [7]; at 3.7 µM 17% | [7]; at 11.0 µM 57% | [7]; at 100.0 µM 64% | [8]; at 1.2 µM 16% | [8]; at 3.7 µM 40% | [9]; [17] -17% | [9]; [18] 3% | [9]; at 50.0 µM -0.8% | [10]; at 1.2 µM -1% | [10]; at 3.7 µM 0% | [10]; at 11.0 µM 1% | [10]; at 33.0 µM 4% | [10]; at 100.0 µM 0%
active: [3]; [18] 74% | [3]; at 50.0 µM 81.5% | [7]; at 33.0 µM 75% | [8]; at 11.0 µM 70% | [8]; at 33.0 µM 86% | [8]; at 100.0 µM 79%

O=C1Nc2ccc(Br)cc2C1=Nc1cccnc1
active: [6]; [18] 94% | [6]; at 50.0 µM 86.6% | [6]; at 100.0 µM 82%
inactive: [11]; at 1.2 µM -23% | [11]; at 3.7 µM -36% | [11]; at 11.0 µM -40% | [11]; at 33.0 µM -32% | [11]; at 100.0 µM -40% | [12]; at 1.2 µM -25% | [12]; at 3.7 µM -20% | [12]; at 11.0 µM -17% | [12]; at 33.0 µM -8% | [12]; at 100.0 µM -24% | [13]; at 1.2 µM 3% | [13]; at 3.7 µM -9% | [13]; at 11.0 µM -8% | [13]; at 33.0 µM -3% | [13]; at 100.0 µM 16% | [14]; at 1.2 µM -33% | [14]; at 3.7 µM -27% | [14]; at 11.0 µM -36% | [14]; at 33.0 µM -19% | [14]; at 100.0 µM -14% | [15]; at 1.2 µM -41% | [15]; at 3.7 µM -42% | [15]; [17] 52% | [15]; at 11.0 µM -36% | [15]; at 33.0 µM -25% | [15]; [18] 49% | [15]; at 50.0 µM 31.9% | [15]; at 100.0 µM -13% | [1]; at 1.2 µM -54% | [1]; at 3.7 µM -51% | [1]; [17] 47% | [1]; at 11.0 µM -41% | [1]; at 33.0 µM -31% | [1]; [18] 53% | [1]; at 50.0 µM 39.2% | [1]; at 100.0 µM -12% | [2]; at 1.2 µM -55% | [2]; at 3.7 µM -61% | [2]; at 11.0 µM -60% | [2]; at 33.0 µM -48% | [2]; at 100.0 µM -47% | [3]; [17] -3% | [3]; [18] 32% | [3]; at 50.0 µM 37.5% | [4]; at 1.2 µM -5% | [4]; at 3.7 µM 3% | [4]; at 11.0 µM -18% | [4]; at 33.0 µM -8% | [4]; at 100.0 µM 1% | [5]; [17] 32% | [5]; [18] 27% | [5]; at 50.0 µM 10.4% | [6]; at 1.2 µM -53% | [6]; at 3.7 µM -47% | [6]; [17] 33% | [6]; at 11.0 µM -38% | [6]; at 33.0 µM 10% | [16]; at 1.2 µM -21% | [16]; at 3.7 µM -24% | [16]; at 11.0 µM -20% | [16]; at 33.0 µM -30% | [16]; at 100.0 µM -27% | [8]; at 1.2 µM -32% | [8]; at 3.7 µM -41% | [8]; at 11.0 µM -21% | [8]; at 33.0 µM -29% | [8]; at 100.0 µM -18% | [9]; [17] 31% | [9]; [18] 46% | [9]; at 50.0 µM 35.4% | [10]; at 1.2 µM -28% | [10]; at 3.7 µM -39% | [10]; at 11.0 µM -32% | [10]; at 33.0 µM -36% | [10]; at 100.0 µM -26%

CCN(CC)CCC(=O)Nc1ccc2sc3ccccc3c(=O)c2n1
inactive: [11]; at 1.2 µM 33% | [12]; at 1.2 µM -4% | [12]; at 3.7 µM -2% | [12]; at 11.0 µM 1% | [12]; at 33.0 µM 10% | [12]; at 100.0 µM 8% | [13]; at 1.2 µM 25% | [13]; at 3.7 µM 66% | [14]; at 1.2 µM -1% | [14]; at 3.7 µM -4% | [14]; at 11.0 µM 5% | [14]; at 33.0 µM 4% | [14]; at 100.0 µM 3% | [15]; at 1.2 µM 21% | [15]; at 3.7 µM 53% | [15]; [17] 6% | [15]; at 50.0 µM 70% | [1]; at 1.2 µM 1% | [1]; at 3.7 µM 3% | [1]; [17] 4% | [1]; at 11.0 µM 13% | [1]; at 33.0 µM 24% | [1]; [18] -1% | [1]; at 50.0 µM -14.1% | [1]; at 100.0 µM 20% | [2]; at 1.2 µM -1% | [2]; at 3.7 µM 5% | [2]; at 11.0 µM 25% | [2]; at 33.0 µM 34% | [2]; at 100.0 µM 25% | [3]; [17] -22% | [3]; [18] -2% | [3]; at 50.0 µM 31.8% | [4]; at 1.2 µM 0% | [4]; at 3.7 µM -13% | [4]; at 11.0 µM -5% | [4]; at 33.0 µM 6% | [4]; at 100.0 µM 8% | [5]; [17] 21% | [5]; [18] 11% | [5]; at 50.0 µM 21.4% | [6]; at 1.2 µM -3% | [6]; at 3.7 µM 4% | [6]; [17] -20% | [6]; at 11.0 µM -3% | [6]; at 33.0 µM -2% | [6]; [18] -2% | [6]; at 50.0 µM 14.3% | [6]; at 100.0 µM -5% | [16]; at 1.2 µM -2% | [16]; at 3.7 µM -3% | [16]; at 11.0 µM 2% | [16]; at 33.0 µM 16% | [16]; at 100.0 µM 12% | [8]; at 1.2 µM -25% | [8]; at 3.7 µM 3% | [8]; at 11.0 µM 15% | [8]; at 33.0 µM 39% | [8]; at 100.0 µM 26% | [9]; [17] -6% | [9]; [18] 1% | [9]; at 50.0 µM 25.8% | [10]; at 1.2 µM -5% | [10]; at 3.7 µM -4% | [10]; at 11.0 µM -1% | [10]; at 33.0 µM -1% | [10]; at 100.0 µM 9%
active: [11]; at 3.7 µM 70% | [11]; at 11.0 µM 92% | [11]; at 33.0 µM 95% | [11]; at 100.0 µM 94% | [13]; at 11.0 µM 89% | [13]; at 33.0 µM 94% | [13]; at 100.0 µM 94% | [15]; at 11.0 µM 85% | [15]; at 33.0 µM 93% | [15]; [18] 90% | [15]; at 100.0 µM 91%
